In PubChem BioAssay (Tox21):
“And” between values parts separate entries of the source, which are not always exact repeats. Equal entries are not always repeated. Records with an inconclusive call do not appear. Where a structure was tested more than once in an assay, its records may differ in their call. The source made the active and inactive calls. Calls follow the shape of the dose curve; as a rule, active = well fitted curve in the direction sought with a large enough effect in the repeat runs; inconclusive = weak or mixed curves; inactive = no such curve, though single readings can be large; an effect the other way counts as inactive or inconclusive.

How the values were obtained:
[1] = A CellTox Green Cytotoxicity Assay to monitor cytotoxicity in HepG2 cells - 0 hour (AID 1224882); also: nearly all actives have a fitted effect of over 35% in size
In short: (§1)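 Cytotoxicity was tracked as dead-cell DNA fluorescence in HepG2 cells treated with test compounds at 37 C; each time-point value comes from one kinetic series spanning 0, 8, 16, 24, 32 and 40 h.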

[2] = A CellTox Green Cytotoxicity Assay to monitor cytotoxicity in HepG2 cells - 32 hour (AID 1224883); also: nearly all actives have a fitted effect of over 50% in size; also: potency is read from the fitted curve at half-maximal effect
In short: as §1

[3] = A CellTox Green Cytotoxicity Assay to monitor cytotoxicity in HEK293 cells - 8 hour (AID 1224884); also: nearly all actives have a fitted effect of over 35% in size; also: potency is read from the fitted curve at half-maximal effect
In short: (§2)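 Real-time, in one plate: 600 HEK293 cells/well with dead-cell DNA dye, pinned compound after 5 h, 37 C incubation over 40 h; viable cells give no appreciable fluorescence.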

[4] = qHTS RealTime-Glo MT Cell Viability Assay in HepG2 cells - 16 hour (AID 1224885); also: nearly all actives have a fitted effect of over 50% in size; also: potency is read from the fitted curve at half-maximal effect
In short: (§3)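 Cell number in HepG2 cultures estimated from NanoLuc luminescence generated by metabolic reduction of a prosubstrate by living cells. The homogeneous, nonlytic format allowed repeated reads at 0, 8, 16, 24, 32 and 40 h of compound exposure.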

[5] = qHTS RealTime-Glo MT Cell Viability Assay in HEK293 cells - 24 hour (AID 1224886); also: nearly all actives have a fitted effect of over 50% in size; also: potency is read from the fitted curve at half-maximal effect; as to activity change, negative = cytotoxicity: top concentration of the series differs between compounds
In short: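 Homogeneous bioluminescent viability format in HEK293 cells (600 cells/well). Following 5 h at 37 C/5% CO2, 23 nL compound was pintooled; the signal was measured repeatedly during 40 h incubation.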

[6] = qHTS RealTime-Glo MT Cell Viability Assay in HEK293 cells - 8 hour (AID 1224887); also: nearly all actives have a fitted effect of over 50% in size; also: potency is read from the fitted curve at half-maximal effect; as to activity change, negative = cytotoxicity: top concentration of the series differs between compounds
In short: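 Kinetic, non-lysing viability readout. Seed HEK293 (600/well) with reagent, incubate 5 h at 37 C/5% CO2, pin 23 nL compound in DMSO, incubate at 37 C, read luminescence at 0, 8, 16, 24, 32, 40 h.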

[7] = A CellTox Green Cytotoxicity Assay to monitor cytotoxicity in HEK293 cells - 16 hour (AID 1224888); also: nearly all actives have a fitted effect of over 35% in size; also: potency is read from the fitted curve at half-maximal effect
In short: as §2

[8] = qHTS RealTime-Glo MT Cell Viability Assay in HepG2 cells - 0 hour (AID 1224889); also: nearly all actives have a fitted effect of over 50% in size
In short: as §3

[9] = A CellTox Green Cytotoxicity Assay to monitor cytotoxicity in HepG2 cells - 8 hour (AID 1224890); also: nearly all actives have a fitted effect of over 45% in size; also: potency is read from the fitted curve at half-maximal effect
In short: as §1

[10] = A CellTox Green Cytotoxicity Assay to monitor cytotoxicity in HEK293 cells - 32 hour (AID 1224881); also: nearly all actives have a fitted effect of over 40% in size; also: potency is read from the fitted curve at half-maximal effect
In short: as §2
% is scaled to controls: 0 for no effect and ±100 for the full control effect.

O=C(Oc1cccc2cccnc12)c1ccccc1
inactive: Potency [1] | Potency [3] | Potency [4] | Potency [5] | Potency [6] | Potency [7] | Potency [8] | Potency [9]
active: Potency [2] 0.338 µM

COc1ccc(CN2CCN(C(c3ccc(F)cc3)c3ccc(F)cc3)CC2)c(OC)c1OC
active: Potency [2] 10.7 µM | Potency [5] 9.52 µM | Potency [6] 19 µM
inactive: Potency [10] | Potency [3] | Potency [7] | Potency [8] | Potency [9]

CCN(Cc1cccnc1)C(=O)c1cccc(Cl)c1[C@]1(C)C(=O)N(Cc2ccc(OC)cc2OC)c2ccc(Cl)cc21
active: Potency [5] 20.4 µM | Potency [6] 20.4 µM
inactive: Potency [10] | Potency [2] | Potency [3] | Potency [7] | Potency [8]

Cc1c(C)c2c(c(C)c1OC(=O)CCC(=O)O)CC[C@@](C)(CCC[C@H](C)CCC[C@H](C)CCCC(C)C)O2
inactive: Potency [10] | Potency [3] | Potency [4] | Potency [7] | Potency [9]

CCOc1nc2cccc(C(=O)OC(C)OC(=O)OC3CCCCC3)c2n1Cc1ccc(-c2ccccc2-c2nn[nH]n2)cc1 (stereo not drawn)
active: Potency [10] 30.9 µM | Potency [2] 43.6 µM | Potency [5] 9.76 µM | Potency [7] 34.6 µM

Cc1ccc(-n2nc(C(C)(C)C)cc2NC(=O)Nc2ccc(OCCN3CCOCC3)c3ccccc23)cc1
inactive: Potency [10] | Potency [2] | Potency [3] | Potency [4] | Potency [7] | Potency [8] | Potency [9]

CCC1=C[C@@H]2CN(C1)Cc1c([nH]c3ccccc13)[C@@](C(=O)OC)(c1cc3c(cc1OC)N(C)[C@H]1[C@@](O)(C(=O)OC)[C@H](OC(C)=O)[C@]4(CC)C=CCN5CC[C@]31[C@@H]54)C2
inactive: Potency [10] | Potency [2] | Potency [3] | Potency [7] | Potency [8] | Potency [9]

C[n+]1cc2c3c(ccc2c2ccc4cc5c(cc4c21)OCO5)OCO3
active: Potency [10] 0.465 µM | Potency [2] 0.585 µM | Potency [4] 0.827 µM | Potency [5] 0.585 µM | Potency [6] 0.465 µM | Potency [7] 4.65 µM | Potency [9] 0.737 µM

O=C(OC[C@H]1O[C@@H](OC(=O)c2cc(O)c(O)c(OC(=O)c3cc(O)c(O)c(O)c3)c2)[C@H](OC(=O)c2cc(O)c(O)c(OC(=O)c3cc(O)c(O)c(O)c3)c2)[C@@H](OC(=O)c2cc(O)c(O)c(OC(=O)c3cc(O)c(O)c(O)c3)c2)[C@@H]1OC(=O)c1cc(O)c(O)c(OC(=O)c2cc(O)c(O)c(O)c2)c1)c1cc(O)c(O)c(OC(=O)c2cc(O)c(O)c(O)c2)c1
inactive: cytotoxicity increase [10] -42.7% [at 15.8 µM] | cytotoxicity increase [2] -61.4% [at 15.8 µM] | cytotoxicity increase [3] -34.5% [at 15.8 µM] | activity change, negative = cytotoxicity [5] -14.1% [at 15.8 µM] | activity change [7] -38.7% [at 15.8 µM, stronger effect = higher value] | activity change, negative = cytotoxicity [8] -17.5% [at 15.8 µM] | cytotoxicity increase [9] -46.2% [at 15.8 µM]

Nc1ccccc1O
inactive: Potency [10] | Potency [2] | Potency [3] | Potency [4] | Potency [7] | Potency [9]

CCCCCCCCNC(C)C(O)c1ccc(SC(C)C)cc1 (stereo not drawn)
active: Potency [10] 16.9 µM | Potency [2] 16.9 µM | Potency [3] 21.3 µM | Potency [4] 15.1 µM | Potency [5] 9.52 µM | Potency [7] 19 µM | Potency [9] 21.3 µM

CCCCC(CC)CN=C(N)NC(N)=NCCCCCCN=C(N)NC(N)=NCC(CC)CCCC (stereo not drawn)
active: Potency [10] 9.52 µM | Potency [2] 8.49 µM | Potency [4] 10.7 µM | Potency [5] 5.35 µM | Potency [6] 8.49 µM | Potency [7] 8.49 µM | Potency [9] 10.7 µM

C=CC(=O)OCC(CO)(COCC(COC(=O)C=C)(COC(=O)C=C)COC(=O)C=C)COC(=O)C=C
active: Potency [10] 43.1 µM | Potency [2] 21.6 µM | Potency [4] 5.43 µM
inactive: Potency [3] | Potency [8] | Potency [9]

CC(C)(C)c1ccc(C(=O)CCCN2CCC(OC(c3ccccc3)c3ccccc3)CC2)cc1
inactive: Potency [8]
active: Potency [10] 23.9 µM | Potency [2] 21.3 µM | Potency [4] 21.3 µM | Potency [5] 8.49 µM | Potency [6] 9.52 µM | Potency [7] 21.3 µM | Potency [9] 23.9 µM

S=c1[nH]c2ccccc2s1
inactive: Potency [4] | Potency [5] | Potency [6]
active: Potency [10] 49 µM

Oc1ccc(Cl)cc1Sc1cc(Cl)ccc1O
inactive: Potency [3] | Potency [8]
active: Potency [2] 48.9 µM and 26.8 µM | Potency [5] 19.5 µM and 23.9 µM | Potency [6] 24.5 µM
43.6 µM (active) and inactive: Potency [10]

Cc1cc(N)c(S(=O)(=O)O)cc1Cl
inactive: Potency [10] | Potency [2] | Potency [4] | Potency [5] | Potency [6] | Potency [7] | Potency [8] | Potency [9]

CC(C)(C)NC(=O)[C@@H]1C[C@@H]2CCCC[C@@H]2CN1C[C@@H](O)[C@H](Cc1ccccc1)NC(=O)[C@H](CC(N)=O)NC(=O)c1ccc2ccccc2n1
inactive: Potency [1] | Potency [3] | Potency [7]
active: Potency [2] 55.7 µM | Potency [4] 55.7 µM | Potency [5] 19.7 µM | Potency [6] 19.7 µM

CCC(CN)=C(c1ccccc1)c1ccccc1
inactive: Potency [10] | Potency [3] | Potency [4] | Potency [5] | Potency [7] | Potency [8] | Potency [9]

CNc1ccc(O)cc1
active: Potency [10] 12.3 µM | Potency [2] 54.8 µM | Potency [4] 48.9 µM | Potency [5] 12.3 µM
inactive: Potency [7]

CC(=O)N1CCN(c2ccc(OC[C@H]3CO[C@](Cn4ccnc4)(c4ccc(Cl)cc4Cl)O3)cc2)CC1
active: Potency [10] 49 µM | Potency [2] 49 µM | Potency [4] 49 µM | Potency [5] 21.9 µM | Potency [6] 24.5 µM | Potency [7] 49 µM
inactive: Potency [9]
